Test results taken from ChEMBL document CHEMBL1157539, “Thousands of chemical starting points for antimalarial lead identification” (Nature, 2010).

Experiments:
Format in all cases: functional
Plasmodium falciparum [1] = test: GSK_TCMDC: Inhibition of Plasmodium falciparum 3D7 in whole red blood cells, using parasite LDH activity as an index of growth. Test compounds present at 2uM
Plasmodium falciparum [2] = test: GSK_TCMDC: Inhibition of Plasmodium falciparum Dd2 in whole red blood cells, using parasite LDH activity as an index of growth. Test compounds present at 2uM
HepG2 = test: GSK_TCMDC: Percent inhibition of human HepG2 cell line. Test compounds present at 10uM.

Row | Structure (SMILES) | Inhibition (Plasmodium falciparum [1]) [%] | Inhibition (Plasmodium falciparum [2]) [%] | Inhibition (HepG2) [%]
1 | CCC1(C)N=C(N)N=C(N)N1c1ccccc1.Cl (stereo not drawn) | 98 | 0 | 6
2 | Cc1ccc(C(=O)NC2CCN(CCNC(=O)Nc3cc(C)nc4ccccc34)CC2)cc1 | 98 | 76 | 0
3 | CCCN1CCN(CC(O)CNC(=O)Nc2ccc(Cl)cc2)CC1.O=C(O)C(F)(F)F (stereo not drawn) | 100 | 100 | 6
4 | CCCCCCC(N)c1ccc(OCCCOc2ccc(C(N)CCCCCC)cc2)cc1.Cl (stereo not drawn) | 88 | 70 | 100
5 | CN1CCC[C@H]1COc1ccc(CN2CC[C@H](NC(=O)c3ccc(Cl)c(Cl)c3)C2)c2ccccc12.O=C(O)C(F)(F)F | 100 | 98 | 47
6 | Cc1ccc(C)c(CN2CCC(CNC(=O)c3cc4ccc5cccnc5c4[nH]3)CC2)c1 | 95 | 10 | 25
7 | FC(F)(F)c1cnc(Sc2nnc(-c3ccncc3)o2)c(Cl)c1 | 96 | 96 | 10
8 | CNCCNCc1ccc(-c2ccc(-c3nc4cc(C(F)(F)F)ccc4[nH]3)cc2)cc1.O=C(O)C(F)(F)F | 99 | 92 | 28
9 | N#Cc1cccc(NC(=O)Nc2cccc(-c3cccc(-c4nc5cc(F)ccc5[nH]4)c3)c2)c1 | 100 | 66 | 60
10 | COCCN1CCC(NCC(C)(C)c2nc(-c3ccc(Cl)c(O)c3)c(-c3ccncc3)[nH]2)CC1.Cl | 100 | 47 | 0
11 | O=C(Nc1cccnc1)c1cc(-c2cccnc2)nc2ccc(Cl)cc12 | 97 | 50 | 45
12 | COc1ccc2nccc(N3CCN(CCNCc4ccc5c(n4)NC(=O)CO5)CC3)c2n1.Cl | 98 | 12 | 10
13 | CC(=O)OC[C@H]1O[C@@H](C#Cc2ccccc2)[C@H](OC(C)=O)[C@@H](OC(C)=O)[C@@H]1OC(C)=O | 95 | 90 | 5
14 | CN1CCN(c2cc3c(Nc4ccc5c(cnn5Cc5ccccc5)c4)ncnc3cn2)CC1 | 88 | 35 | 9
15 | O=C(NCCCCN1CCC(c2cccc3ccccc23)CC1)c1ccc(NC(=O)c2ccc(Cl)cc2)cc1 | 99 | 39 | 20
16 | Cc1onc(-c2ccccc2Cl)c1C(=O)Nc1cc(Cl)c(Cl)cc1Cl | 90 | 57 | 3
17 | CCCCSc1ccc2nc(-c3c[nH]c4ccc(C#N)cc34)cn2c1 | 94 | 37 | 3
18 | CCOc1ccc(N2C(N)=NC(N)=NC2(C)C)cc1.Cl | 95 | 0 | 10
19 | O=C(/C=C/c1ccsc1)N1CCC(CCN2CCC(c3c[nH]c4ccccc34)CC2)CC1 | 88 | 24 | 37
20 | Clc1cccc(-c2nc(Nc3ccnc(-c4ccc(CN5CCOCC5)cc4)c3)c3ccccc3n2)c1 | 100 | 65 | 8
21 | ON=C1CCc2cc(-c3cc(-c4ccc(OC5CCNCC5)cc4)oc3-c3ccncc3)ccc21 | 100 | 99 | 34

Row | Structure (SMILES) | Inhibition (Plasmodium falciparum [1]) [%] | Inhibition (Plasmodium falciparum [2]) [%] | Inhibition (HepG2) [%]
22 | COc1ccc2nccc(N3CCC(NCCNCc4ccc5c(n4)NC(=O)CO5)C3)c2n1.Cl (stereo not drawn) | 100 | 47 | 0
23 | CC(C)COc1ccc(Cl)cc1Cc1nc(-c2nc3ccc(CN(C)C)cc3[nH]2)co1.Cl | 97 | 87 | 14
24 | COc1cc2ncnc(Nc3ccc(Br)c(Cl)c3)c2cc1OC.Cl | 100 | 15 | 22
25 | COc1cccc(CN2CCC3(CC2)CN(C(=O)Nc2ccc(Cl)c(Cl)c2)C3)c1 | 97 | 2 | 29
26 | COCCN1CCC(CN(C)CC(C)(C)c2nc(-c3ccc(Cl)c(O)c3)c(-c3ccncc3)[nH]2)CC1.Cl | 94 | 10 | 0
27 | O=C(Nc1ccccc1)N(Cc1cccc(-c2ccc(CNCCc3ccccc3)cc2)c1)C1CCN(Cc2ccccc2)CC1.O=C(O)C(F)(F)F | 100 | 95 | 100
28 | CCCc1cc(Cc2cnc(N)nc2N)cc(CCC)c1OCCCCC(=O)OC | 94 | 0 | 0
29 | Cc1c(F)cc(C(=O)NC2CC2)cc1-c1ccc2c(cnn2S(=O)(=O)c2cccs2)c1 | 92 | 68 | 32
30 | NC(=O)c1cccc(CNCc2ccc(-c3cccc(-c4nc5ccccc5[nH]4)c3)cc2)c1.O=C(O)C(F)(F)F | 100 | 94 | 29
31 | Cc1cnccc1/C=C/c1cccc(OCCCN2CCc3ccc(S(C)(=O)=O)cc3CC2)c1 | 92 | 72 | 1
32 | CC1CCCCN1CCCNC(=O)c1cccc(-c2cc3cc(Cl)c(Cl)cc3[nH]2)c1.O=C(O)C(F)(F)F (stereo not drawn) | 94 | 7 | 22
33 | CC(Oc1ccc(Cl)cc1)C(=O)NCCC1CCN(CCCCCNC(=O)/C=C/c2ccc(Cl)c(Cl)c2)CC1 (stereo not drawn) | 89 | 20 | 48
34 | COc1cccc(C2CCN(CCCCNC(=O)c3ccc(NC(=O)c4ccc(Cl)cc4)cc3)CC2)c1 | 99 | 40 | 18
35 | Cc1ccc(C)c(C2CCN(CCCCNC(=O)c3ccc(NC(=O)c4ccc(Cl)cc4)cc3)CC2)c1 | 94 | 13 | 15
36 | Cc1cc(NC(=O)c2ccco2)ccc1OC1CCN(Cc2ccc(F)cc2)CC1.O=C(O)C(F)(F)F | 96 | 93 | 4
37 | COc1ccc(NC(=O)Nc2cccc(-c3cccc(-c4nc5cc(F)ccc5[nH]4)c3)c2)cc1 | 99 | 39 | 59
38 | CC(C)C[C@H](NC(=O)c1ccc(OCCN2CCOCC2)cc1)C(=O)N[C@H](/C=N/NC(=O)c1ccccc1)CCc1ccccc1 | 98 | 90 | 17
39 | CCCCCCNC(=O)C(N)CCCC(N)C(=O)NCCCCCC.Cc1ccc(S(=O)(=O)O)cc1 (stereo not drawn) | 99 | 0 | 0
40 | CCOc1cc(C)ccc1C1CCN(CCCCNC(=O)c2cnc(-c3ccc(C(F)(F)F)cc3)[nH]2)CC1 | 95 | 97 | 16
41 | Cc1cc(C(=O)NC2CCN(Cc3ccccc3)CC2)ccc1-c1nc2cc(Cl)c(Cl)cc2[nH]1 | 96 | 32 | 7
42 | O=C(Nc1cccc(CN2CCCN(CC3CCCCC3)CC2)c1)c1ccc(Cl)c(Cl)c1.O=C(O)C(F)(F)F | 91 | 15 | 39

Row | Structure (SMILES) | Inhibition (Plasmodium falciparum [1]) [%] | Inhibition (Plasmodium falciparum [2]) [%] | Inhibition (HepG2) [%]
43 | COc1cc(N)cc2sc(N)nc12 | 99 | 99 | 0
44 | CCOc1cc(Cc2cnc(N)nc2N)cc(OCC)c1OCC | 97 | 0 | 0
45 | Cc1ccccc1C1CCN(C2CCC(NC(=O)/C=C/c3ccc(OC(F)(F)F)cc3)CC2)CC1 (stereo not drawn) | 100 | 67 | 96
46 | c1ccc(N2CCN(c3cc(-c4cccnc4)nc(-c4ccncc4)n3)CC2)nc1 | 99 | 22 | 22
47 | Cl.Cn1ncc2c3c(CCN4CCC(NCc5cc6c(cn5)OCC6)CC4)c(Cl)cnc3ccc21 | 94 | 0 | 4
48 | COc1ccc(-c2cccc(NC(=O)c3cccc(C#N)c3)c2)cc1CNC(C)C.O=C(O)C(F)(F)F | 100 | 51 | 22
49 | CCN(CC)/C(=N\C(=N)NCCCCCCNC(=N)/N=C(\Nc1ccc(Cl)cc1)N(CC)CC)Nc1ccc(Cl)cc1 | 97 | 96 | 1
50 | O=C(NCc1cccc(C(F)(F)F)c1)c1ccc(-c2nc3cc(F)c(F)cc3[nH]2)cc1 | 97 | 7 | 0
51 | Cc1cc(F)ccc1-c1nc(NCCCNCCc2ccccc2)nc2c1ccc(=O)n2-c1c(F)cccc1F.O=C(O)C(F)(F)F | 100 | 100 | 36
52 | COc1cc(NC(=O)/C=C/c2ccccc2OC(F)(F)F)cc(OCCN2CCC(O)(c3ccccc3)CC2)c1.O=C(O)C(=O)O | 100 | 50 | 61
53 | Cc1c(Br)cc2nc(-c3ccc(C(=O)NC4CCN(Cc5ccccc5)CC4)cc3)[nH]c2c1C | 100 | 98 | 4
54 | Cc1cccc(Nc2nc(NCCCCN)nc3cc[nH]c(=O)c23)c1.O=C(O)C(F)(F)F | 98 | 97 | 34
55 | COc1cccc(CCNc2nc(NCc3ccccc3)c3cc(OC)c(OC)cc3n2)c1 | 100 | 99 | 20
56 | CC(=O)Nc1ccc(CN2CCCN(c3cc(NC(=O)c4cccc(C)c4)ccn3)CC2)cc1.O=C(O)C(F)(F)F | 92 | 10 | 0
57 | CCCCC1(NC(=O)[C@@H](Nc2ccc(C#N)c3ccccc23)C2CCCCC2)CCCCC1.O=C(O)C(F)(F)F | 91 | 84 | 8
58 | O=C(Nc1ccc([N+](=O)[O-])cc1)Nc1cc(OCC(F)(F)F)cc(OCC(F)(F)F)c1 | 100 | 100 | 71
59 | COc1ccc(C=NNc2nc3ccccc3[nH]2)cc1O | 95 | 13 | 15
60 | N=c1cc(C=Cc2ccc(O)cc2)[nH]c2ccccc12 | 100 | 14 | 15
61 | COc1ccc(CNCc2ccccc2)cc1-c1ccc(S(=O)(=O)NCCN2CCCC2)s1.O=C(O)C(F)(F)F | 100 | 62 | 32
